From PubChem BioAssay (NCI)
The panel holds about 79,000 compounds, 15% with a hit somewhere; the sample as a whole holds those more often. Unmarked numbers belong to inactive results. Active and inactive are the calls of the source. Cut-off read from the data, not from the text of the source: active = growth inhibition above about 70%; inactive = the rest.

Legend:
[1] = NCI Yeast Anticancer Drug Screen. Data for the rad50 strain (AID 155);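 note: 0% = growth of vehicle-only cultures of the same strain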; conditions: S. cerevisiae rad50 strain growth inhibition, stronger effect = higher value
How it was run: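 A DNA repair-deficient yeast mutant serves as the test organism; compound-induced growth inhibition is calculated against vehicle-treated cells.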

[2] = NCI Yeast Anticancer Drug Screen. Data for the mec2-1 strain (AID 157); conditions: S. cerevisiae mec2-1 strain, stronger effect = higher value
How it was run: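 Growth inhibition is read against vehicle-treated controls after compound exposure of the mec2-1 yeast strain, which is defective in DNA damage repair or cell cycle control.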

[3] = NCI Yeast Anticancer Drug Screen. Data for the sgs1 mgt1 strain (AID 161);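 note: 0% = growth of cultures given vehicle only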; conditions: S. cerevisiae sgs1 mgt1 strain, stronger effect = higher value
How it was run: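 Percent growth inhibition was derived by comparing compound-exposed mutant yeast with vehicle-exposed cultures. The strain carries alterations in DNA damage repair.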

[4] = NCI Yeast Anticancer Drug Screen. Data for the cln2 rad14 strain (AID 165);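 note: 0% = growth equal to vehicle treated cultures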; conditions: S. cerevisiae cln2 rad14 strain, stronger effect = higher value
How it was run: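 Growth inhibition, relative to vehicle-treated controls, is the read-out. The test organism is a yeast strain with defined genetic alterations, cln2 rad14.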

[5] = NCI Yeast Anticancer Drug Screen. Data for the bub3 strain (AID 167); conditions: S. cerevisiae bub3 mutant strain, stronger effect = higher value
How it was run: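 Inhibition values come from growth of compound-treated mutant yeast normalised to vehicle-treated controls.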

[6] = NCI Yeast Anticancer Drug Screen. Data for the mlh1 rad18 strain (AID 175); conditions: S. cerevisiae mlh1 rad18 strain growth inhibition, stronger effect = higher value
How it was run: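 Cells of a genetically altered yeast strain, deficient in DNA damage repair, were treated with compound. Their growth was then compared with that of vehicle-treated cultures to give inhibition.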

[7] = at 5.0 µM (retest, dose inferred, filed as 0.5)
[8] = at 50.0 µM (retest, dose inferred, filed as 5.0)

Row | Compound | growth inhibition [1, 7] | growth inhibition [1, 8] | growth inhibition ([1]; at 50.0 µM) | growth inhibition [2, 7] | growth inhibition [2, 8] | growth inhibition ([2]; at 50.0 µM) | growth inhibition [3, 7] | growth inhibition [3, 8] | growth inhibition ([3]; at 50.0 µM) | growth inhibition [4, 7] | growth inhibition [4, 8] | growth inhibition ([4]; at 50.0 µM) | growth inhibition [5, 7] | growth inhibition [5, 8] | growth inhibition ([5]; at 50.0 µM) | growth inhibition [6, 7] | growth inhibition [6, 8] | growth inhibition ([6]; at 50.0 µM)
1 | COc1ccc2[nH]c3ccc4cc[n+](CCN5CCC(C6CCN(CC[n+]7ccc8ccc9[nH]c%10ccc(OC)cc%10c9c8c7)CC6)CC5)cc4c3c2c1 | 69% | 98% (active) | 90.4% (active) | 57% | 98% (active) | 93.5% (active) | 29% | 98% (active) | 90.1% (active) | 34% | 96% (active) | 91.1% (active) | 22% | 96% (active) | 91.1% (active) | 77% (active) | 97% (active) | 90.5% (active)
2 | N#CC1(C#N)C(C#N)(C#N)C12CCCC2 | 5% | 50% | 38.9% | 4% | 54% | 21.4% | 4% | 66% | 74% (active) | 1% | 30% | 16.9% | 4% | 81% (active) | 12.4% | 5% | 91% (active) | 67.3%
3 | O=[N+]([O-])c1ccc(CCCl)c(CCl)c1 | -150% | 94% (active) | 97.4% (active) | -48% | 94% (active) | 98.8% (active) | -51% | 91% (active) | 91% (active) | -50% | 92% (active) | 96.4% (active) | -55% | 79% (active) | 90.3% (active) | -111% | 92% (active) | 89% (active)
4 | C=C1OC(=O)C(=O)N1CC(=O)O | -156% | -170% | -1.35% | -50% | -54% | 5.4% | -61% | -70% | -5.5% | -54% | -69% | 44.9% | -70% | -82% | -6.45% | -139% | -119% | 4.05%
5 | CSC(=S)CC(O)[C@@H]1CC2c3ccccc3C1c1ccccc12 (stereo not given in full) | -5% | 94% (active) | 76.7% (active) | 1% | 93% (active) | 84.3% (active) | 1% | 93% (active) | 65.7% | 2% | 92% (active) | 79.7% (active) | 17% | 93% (active) | 77% (active) | 5% | 93% (active) | 71.5% (active)
6 | NC(=S)Nc1cccc(C(F)(F)F)c1 | -14% | 92% (active) | 99.2% (active) | -20% | 95% (active) | 99.2% (active) | -10% | 92% (active) | 99.2% (active) | -45% | 92% (active) | 98.9% (active) | -24% | 94% (active) | 98.9% (active) | -19% | 93% (active) | 98.9% (active)
7 | N#CC(C(=O)C(=O)Nc1ccc(Cl)cc1)c1c(Cl)cccc1Cl (stereo not given) | 12% | 1% | 56.2% | 7% | 11% | 7.5% | 24% | 8% | 28.8% | 18% | 10% | -22.4% | 27% | 6% | 8.2% | 14% | 3% | 24.9%
8 | Nc1ccc(/C=C2/c3ccccc3-c3nc4ccccc4cc32)cc1 | 3% | 87% (active) | 78.9% (active) | 0% | 63% | 15.6% | -4% | 77% (active) | 59.9% | -4% | 33% | 5% | -1% | 57% | 6.8% | 1% | 85% (active) | 52.1%
9 | O=[N+]([O-])c1ccc(C(Cl)Cc2ccc(Cl)cc2)cc1 (stereo not given) | 10% | 66% | 90.2% (active) | 7% | 64% | 82.5% (active) | 22% | 91% (active) | 93.7% (active) | -8% | 61% | 62.6% | 20% | 82% (active) | 94.3% (active) | -18% | 71% (active) | 89.1% (active)
10 | COC(=O)n1c(C[P+](c2ccccc2)(c2ccccc2)c2ccccc2)cc2ccccc21 | 89% (active) | 100% (active) | 99.2% (active) | 90% (active) | 100% (active) | 99.6% (active) | 79% (active) | 99% (active) | 99.5% (active) | 91% (active) | 99% (active) | 98.1% (active) | 95% (active) | 100% (active) | 99.4% (active) | 90% (active) | 99% (active) | 99% (active)
